Screening data (PubChem)
Shown are actives, neighbours in structure and some others; about 9.3% of the full set was active somewhere.
NPC1 promoter act = activators of NPC1 promoter. Huh7 NPC1 promoter luciferase reporter, 24 h. Potency, µM (series often up to 9.22 µM), without a hit: at the top dose activation, hits mostly activators. 320,000 compounds, 2.4% hits. AID 485313; also: % of control where 0% means no effect; nearly all actives have a fitted effect of over 60% in size
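Luminescence from an NPC1 promoter-driven luciferase reporter in stably transfected Huh7 cells was measured after 24 h compound treatment at 37 °C, followed by 10 min ambient incubation with luciferase detection reagent.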
SMN2 splice enh = increases expression of the SMN2 splice variant | 210,000 compounds, 2.8% hits | HEK293 SMN2-luciferase splicing reporter, luminescence, 30-36 h | AID 1458 | Potency, µM (highest dose often 46.1 µM), for the others: at the highest dose activity change, positive = activation, actives largely listed as activators; also: % of control where 0% means no effect; nearly all actives have a fitted effect of over 55% in size
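qHTS luciferase splicing reporter: luminescence rises when SMN2 exon 7 is included in transfected HEK293 cells. Compound exposure lasted 30-36 h at 37C, with 4.5 mM final sodium butyrate as control, followed by a ONE-Glo read.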
ELG1 genotox = inducers of genotoxicity in HEK293T ELG1-luciferase cells; HEK293T ELG1-luciferase reporter, luminescence, 16 h; AID 504466; Potency, µM (titrated, usually from 46 µM), inactives show at the top dose activity change, positive = activation, hits mostly activators; 330,000 compounds, 1.3% hits; also: % of control where 0% means no effect; nearly all actives have a fitted effect of over 60% in size
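HEK293T cells expressing luciferase-tagged ELG1 were exposed to compound or DMSO vehicle for 16 hr at 37 °C and 5% CO2. Luciferase activity was then measured with ONE-Glo after 30 min at room temperature.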
Rab9 prom act = activates the Rab9 promoter | AID 485297 | Potency, µM (top dose mostly 9.22 µM), for inactives: top-dose activation, negative = inhibition, actives largely listed as activators | Huh7 Rab9 promoter-luciferase reporter, luminescence, 24 h | 320,000 compounds, 2.8% hits; also: % of control where 0% means no effect; nearly all actives have a fitted effect of over 60% in size
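Luminescence from Amplite-detected luciferase (10 minutes, ambient) reports Rab9 promoter activation. Before that, stable Rab9-luciferase Huh7 cells (1500/well, reduced-serum OP-MEM I plus 10% FBS) were exposed to compound for 24 hours at 37C.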
FLuc counter = firefly luciferase modulation, counter-screen for miR-21 project. P08659. purified FLuc, Km substrates, luminescence inhibition. Potency, µM (titrated, usually from 57.5 µM), for inactives: at the top dose activity change, negative = inhibition, actives largely listed as inhibitors. 360,000 compounds, 6.9% hits. AID 588342;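 also: plate controls were vehicle for no effect and reference inhibitor for full effect; nearly all actives have a fitted effect of over 55% in size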
Target sequence (P08659 whole entry, looked up): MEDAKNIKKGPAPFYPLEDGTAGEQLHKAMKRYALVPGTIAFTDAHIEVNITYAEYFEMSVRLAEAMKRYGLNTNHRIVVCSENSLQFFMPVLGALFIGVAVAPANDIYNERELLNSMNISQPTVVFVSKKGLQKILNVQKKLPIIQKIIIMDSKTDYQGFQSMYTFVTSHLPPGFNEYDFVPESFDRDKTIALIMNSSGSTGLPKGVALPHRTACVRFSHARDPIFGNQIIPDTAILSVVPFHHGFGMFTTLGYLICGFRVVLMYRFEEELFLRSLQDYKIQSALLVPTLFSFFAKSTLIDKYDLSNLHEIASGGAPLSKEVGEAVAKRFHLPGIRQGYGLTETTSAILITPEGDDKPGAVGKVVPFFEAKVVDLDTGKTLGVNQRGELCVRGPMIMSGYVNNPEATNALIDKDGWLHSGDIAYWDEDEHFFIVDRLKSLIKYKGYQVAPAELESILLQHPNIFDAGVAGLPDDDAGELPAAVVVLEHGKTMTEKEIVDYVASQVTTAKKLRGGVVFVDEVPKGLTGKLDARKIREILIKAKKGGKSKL
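Purified P. pyralis luciferase (10nM final) with 10uM D-luciferin and 10uM ATP (Km levels) in 50mM Tris acetate pH 7.5, 10mM Mg acetate, 0.01% Tween-20, 0.05% BSA; qHTS 6-point titration, ~60 µM downward; luminescence read.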
ELG1 DNA repair = blocks ELG1-dependent DNA repair in HEK293T cells. AID 504467. 330,000 compounds, 2.3% hits. HEK293T ELG1-luciferase reporter, luminescence, 16 h; DNA damage induced by 5-fluorouridine. Potency, µM (doses to about 46.1 µM), inactives show at the highest dose activity change, negative = inhibition, actives largely listed as inhibitors; also: % is scaled to controls: 0 for no effect and ±100 for the full control effect; nearly all actives have a fitted effect of over 55% in size
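DMSO vehicle served as the neutral condition. Each well held 2,000 cells given 5-fluorouridine plus compound; after 16 hr at 37 °C/5% CO2, ONE-Glo was added and luciferase measured 30 min later.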
* marks the source's active call; other numbers are inactive results. Calls follow the shape of the dose curve; as a rule, active = well fitted curve in the direction sought with a large enough effect; inconclusive = small, poorly fitted or top-dose-only effect, or another doubt; inactive = no such curve, though single readings can be large; an effect the other way counts as inactive or inconclusive. Potency is read from the fitted curve at half-maximal effect.

CC(=O)c1cccc(NC(=S)NC(=O)c2ccc(Cl)cc2)c1 was read as NPC1 promoter act inconclusive, SMN2 splice enh 16µM*, ELG1 genotox inconclusive, Rab9 prom act inconclusive, FLuc counter 13µM* and ELG1 DNA repair inconclusive.
For CCc1nccn1S(=O)(=O)c1ccc2ccc(C)cc2c1 the results were NPC1 promoter act -1%, SMN2 splice enh -5%, ELG1 genotox 0%, Rab9 prom act -5%, FLuc counter -17% and ELG1 DNA repair 0%.
For CS(=O)(=O)N(CC(=O)N1CCC(C(N)=O)CC1)C1CCCCC1 the results were NPC1 promoter act 1%, SMN2 splice enh -15%, ELG1 genotox 1%, Rab9 prom act -2%, FLuc counter -1% and ELG1 DNA repair 5%.
`COc1cccc2cc(-c3ccnc(=S)[nH]3)oc12` gave NPC1 promoter act 5%, SMN2 splice enh 11µM*, ELG1 genotox 3%, Rab9 prom act 4%, FLuc counter -18% and ELG1 DNA repair inconclusive.
For O=C(Cc1ccc(F)cc1)N/N=C/c1ccc(-c2ccc(Cl)c(C(=O)O)c2)o1 the results were NPC1 promoter act -1%, SMN2 splice enh 11%, ELG1 genotox -1%, Rab9 prom act -2%, FLuc counter inconclusive and ELG1 DNA repair 1%.
Screening Cc1ccc(OCCOC(=O)c2nc3nccc(C)n3n2)cc1 returned NPC1 promoter act 26%, SMN2 splice enh 6%, ELG1 genotox 5%, Rab9 prom act 15%, FLuc counter 1% and ELG1 DNA repair inconclusive.
Screening CC1CCCCN1c1nc(-c2ccncc2)nc2ccccc12 (centres undefined) returned NPC1 promoter act -4%, SMN2 splice enh 15%, ELG1 genotox -7%, Rab9 prom act -5%, FLuc counter 0% and ELG1 DNA repair -35%.
Screening Cc1nc(NC(=S)NC(=O)c2cccs2)ccc1Br returned NPC1 promoter act 6%, SMN2 splice enh inconclusive, ELG1 genotox inconclusive, Rab9 prom act 30%, FLuc counter 4.8µM* and ELG1 DNA repair inconclusive.
`CC(=O)Nc1ccc(NC(=O)C(C)OC(=O)/C(C#N)=C/c2ccc(N(C)C)cc2)cc1` (centres undefined) gave NPC1 promoter act 28%, ELG1 genotox 18µM*, Rab9 prom act inconclusive, FLuc counter 9.5µM* and ELG1 DNA repair inconclusive.
`CC1(C)CC(N(Cc2cccs2)C(=O)c2ccco2)CCO1` (centres undefined) gave NPC1 promoter act -6%, SMN2 splice enh -12%, ELG1 genotox 1%, Rab9 prom act 1%, FLuc counter 1% and ELG1 DNA repair 6%.
Screening C=C1c2cc(C)ccc2NC(=O)N1c1ccccc1 returned NPC1 promoter act 0%, SMN2 splice enh -7%, ELG1 genotox 0%, Rab9 prom act -5%, FLuc counter -2% and ELG1 DNA repair -6%.
For O=S(=O)(Nc1nc2ccccc2nc1N1CCN(c2ccccc2F)CC1)c1ccc(Cl)cc1 the results were NPC1 promoter act 0%, SMN2 splice enh -12%, ELG1 genotox -15%, Rab9 prom act 3%, FLuc counter 0% and ELG1 DNA repair 18µM*.
`CCOC(=O)c1c[nH]c(=S)n(-c2ccccc2)c1=O` gave NPC1 promoter act 5%, ELG1 genotox 2%, Rab9 prom act -1%, FLuc counter -2% and ELG1 DNA repair 13%.
Screening Fc1ccccc1NC(=S)NCCc1ccc(Cl)cc1 returned NPC1 promoter act inconclusive, ELG1 genotox inconclusive, Rab9 prom act inconclusive, FLuc counter 19µM* and ELG1 DNA repair inconclusive.
COc1cccc(OC)c1Nc1nc(C)nc2c1nnn2Cc1ccccc1Cl was read as NPC1 promoter act -6%, ELG1 genotox 5%, Rab9 prom act -20%, FLuc counter -1% and ELG1 DNA repair 1%.
For CC(C)n1cc(/C=N/Nc2ccc(Cl)c(C(=O)O)c2)c2ccccc21 the results were NPC1 promoter act 1.8µM*, ELG1 genotox 8.2µM*, Rab9 prom act 1.6µM*, FLuc counter 13µM* and ELG1 DNA repair inconclusive.
`Cc1ccc(-c2noc(CSc3nc(N)cc(N)n3)n2)cc1` gave NPC1 promoter act 2.8µM*, SMN2 splice enh inconclusive, ELG1 genotox 13%, Rab9 prom act 2.2µM*, FLuc counter 15µM* and ELG1 DNA repair inconclusive.
Screening N/C(=N\OC(=O)CCCc1ccccc1)c1cccc([N+](=O)[O-])c1 returned NPC1 promoter act -1%, SMN2 splice enh 13%, ELG1 genotox 0%, Rab9 prom act 0%, FLuc counter inconclusive and ELG1 DNA repair -7%.
Screening CCOC(=O)c1c(NC(=S)N2CCN(C)CC2)sc2c1CCN(C(=O)OCC)C2 returned NPC1 promoter act -2%, ELG1 genotox -5%, Rab9 prom act 12%, FLuc counter 4% and ELG1 DNA repair 16µM*.
`Cc1ccc(/C=N/Nc2cc(C)nc(N3CCOCC3)n2)cc1` gave NPC1 promoter act -1%, ELG1 genotox -3%, Rab9 prom act -2%, FLuc counter 2.7µM* and ELG1 DNA repair inconclusive.
CCCCn1c(CNC(=O)c2ccc(OC)cc2)nnc1SCC(=O)Nc1ccc(OC)cc1 was read as SMN2 splice enh -3% and FLuc counter -7%.
`O=C(Nc1nc2ccccc2[nH]1)c1cc2ccccc2o1` gave NPC1 promoter act 2.2µM*, SMN2 splice enh 4.5µM*, ELG1 genotox 2.3µM*, Rab9 prom act 1.1µM*, FLuc counter 1.3µM* and ELG1 DNA repair inconclusive.
`CCOc1ccc(CN(C)C(=O)CCc2ccc(S(=O)(=O)N3CCCCCC3)cc2)cc1` gave NPC1 promoter act -7%, ELG1 genotox -7%, Rab9 prom act -20%, FLuc counter 3% and ELG1 DNA repair 7.9µM*.
`CC1(C)Cc2c(sc3nc(SCC(=O)O)nc(N)c23)CO1` gave NPC1 promoter act -3%, ELG1 genotox 0%, Rab9 prom act 2%, FLuc counter -18% and ELG1 DNA repair 6%.
`Oc1ccccc1N=Cc1c(O)ccc2ccccc12` gave NPC1 promoter act -3%, ELG1 genotox 0%, Rab9 prom act 2%, FLuc counter 13µM* and ELG1 DNA repair -4%.
For Cc1ccc(C)c(NC(=O)CSc2nc(-c3ccccc3)c(C#N)c(=O)[nH]2)c1 the results were FLuc counter -4%.
Screening COc1ccccc1[C@@H]1C(c2cccc(C)c2)=NN(c2ccc(Br)cc2)[C@H]1C(=O)N1CCOC1=O returned ELG1 genotox 2% and ELG1 DNA repair 13%.
